# Measurements: PubChem BioAssay
# Calls of active or inactive are those of the source.
# Columns and labels:
# [1] = optical density shifts of acrAB sulA E. coli – strain DRC41, OD650, 48 h, E. coli filamentation inducer project, primary screen (AID 1152); settings: higher = more signal, called active from +8 up or from −8 down;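 note: E. coli MC1000 strain DRC41 lacking acrAB efflux pump and sulA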
# [2] = probe aLefty1 binding on compound microarray – biochemical, small-molecule microarray, 635/667 nm fluorescence, primary screen (AID 1153); settings: higher = more signal;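 note: score merges spot fluorescence with signal-to-noise ratio from the scanned slide images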
# [3] = plasmodial surface anion channel blockers, osmotic lysis – cell-based, P. falciparum Indochina, OD700, 1 h, primary screen (AID 1154); settings: P. falciparum Indochina infected RBC osmotic lysis, higher = more signal, called active from +8 up or from −8 down
# [4] = plasmodial surface anion channel blockers, osmotic lysis – cell-based, P. falciparum Indochina, OD700, 2 h, primary screen (AID 1155);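 note: lysis reports solute entry through the parasite surface anion channel PSAC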; settings: P. falciparum Indochina infected erythrocytes, higher = more signal, called active from +8 up or from −8 down
# [5] = changes in parasitized red cell lysis, either direction – P. falciparum Indochina, OD700, 3 h, PSAC antagonist project, primary screen (AID 1156); settings: P. falciparum-infected erythrocytes, osmotic lysis, higher = more signal, called active from +8 up or from −8 down
# [6] = plasmodial surface anion channel blockers, osmotic lysis – cell-based, P. falciparum Indochina, OD700, 18 h, primary screen (AID 1157); settings: P. falciparum Indochina infected erythrocytes, osmotic lysis OD700, 18 h; higher = more signal, called active from +8 up or from −8 down
# [7] = S6 kinase pathway phospho-S6 level changes – cell-based, A549, cytoblot, luminescence, serum-stimulated, primary screen (AID 1158); settings: 5 h, higher = more signal;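 note: serum-stimulated A549 lung adenocarcinoma cells; signal is phosphorylated S6 detected by cytoblot immunostaining with HRP secondary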
# [8] = target: NADPH oxidase 2 (Homo sapiens) (UniProt P04839); experiment: compounds shifting NOX2 Amplex Red fluorescence – cell-based, HEK293-NOX2, PMA-stimulated, NOX inhibitor project, primary screen (AID 1159); settings: 45 min, higher = more signal, called active from +8 up or from −8 down; note: test concentration not given here
# Sequence of NADPH oxidase 2 (Homo sapiens) (P04839 whole entry, looked up): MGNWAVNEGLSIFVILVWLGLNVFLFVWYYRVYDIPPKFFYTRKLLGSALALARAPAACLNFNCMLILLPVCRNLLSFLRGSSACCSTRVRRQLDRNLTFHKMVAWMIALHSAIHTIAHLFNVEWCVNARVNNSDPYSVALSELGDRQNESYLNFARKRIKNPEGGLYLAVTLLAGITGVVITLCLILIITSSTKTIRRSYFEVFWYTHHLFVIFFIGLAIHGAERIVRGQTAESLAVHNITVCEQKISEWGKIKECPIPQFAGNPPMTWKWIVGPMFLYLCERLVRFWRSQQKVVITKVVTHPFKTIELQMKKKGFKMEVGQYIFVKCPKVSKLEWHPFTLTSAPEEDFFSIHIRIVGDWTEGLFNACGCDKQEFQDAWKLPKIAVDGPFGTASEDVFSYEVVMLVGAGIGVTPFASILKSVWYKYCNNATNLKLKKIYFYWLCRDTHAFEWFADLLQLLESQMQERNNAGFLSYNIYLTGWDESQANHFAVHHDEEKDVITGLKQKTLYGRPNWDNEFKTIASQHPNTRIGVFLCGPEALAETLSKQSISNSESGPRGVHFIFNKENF
# [9] = target: NADPH oxidase 4 (Homo sapiens) (UniProt Q9NPH5); experiment: compounds shifting NOX4 Amplex Red fluorescence – cell-based, HEK293-NOX4, tetracycline-induced, NOX inhibitor project, primary screen (AID 1160); settings: HEK293-NOX4, Amplex Red H2O2 fluorescence, 45 min; higher = more signal, called active from +8 up or from −8 down
# Sequence of NADPH oxidase 4 (Homo sapiens) (Q9NPH5 whole entry, looked up): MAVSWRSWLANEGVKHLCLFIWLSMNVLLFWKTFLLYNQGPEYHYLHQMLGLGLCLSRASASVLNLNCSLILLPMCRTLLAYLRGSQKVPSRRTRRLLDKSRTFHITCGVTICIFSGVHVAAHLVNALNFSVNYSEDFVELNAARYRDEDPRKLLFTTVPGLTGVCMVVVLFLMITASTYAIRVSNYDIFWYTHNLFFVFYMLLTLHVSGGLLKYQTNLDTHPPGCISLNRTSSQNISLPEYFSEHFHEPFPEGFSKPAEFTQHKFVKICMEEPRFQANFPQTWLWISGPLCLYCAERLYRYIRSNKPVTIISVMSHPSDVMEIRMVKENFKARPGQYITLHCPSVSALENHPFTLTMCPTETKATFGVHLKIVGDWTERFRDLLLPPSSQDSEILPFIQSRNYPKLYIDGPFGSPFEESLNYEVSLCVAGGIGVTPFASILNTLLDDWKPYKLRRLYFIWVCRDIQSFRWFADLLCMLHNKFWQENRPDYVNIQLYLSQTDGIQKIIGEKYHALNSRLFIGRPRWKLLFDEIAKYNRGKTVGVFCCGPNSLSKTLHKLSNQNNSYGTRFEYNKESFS
# [10] = target: NADPH oxidase 5 (Homo sapiens) (UniProt Q96PH1); experiment: compounds shifting NOX5 Amplex Red fluorescence – cell-based, HEK293-NOX5, NOX inhibitor project, primary screen (AID 1161); settings: HEK293-NOX5, ionomycin, 45 min, higher = more signal
# Sequence of NADPH oxidase 5 (Homo sapiens) (Q96PH1 whole entry, looked up): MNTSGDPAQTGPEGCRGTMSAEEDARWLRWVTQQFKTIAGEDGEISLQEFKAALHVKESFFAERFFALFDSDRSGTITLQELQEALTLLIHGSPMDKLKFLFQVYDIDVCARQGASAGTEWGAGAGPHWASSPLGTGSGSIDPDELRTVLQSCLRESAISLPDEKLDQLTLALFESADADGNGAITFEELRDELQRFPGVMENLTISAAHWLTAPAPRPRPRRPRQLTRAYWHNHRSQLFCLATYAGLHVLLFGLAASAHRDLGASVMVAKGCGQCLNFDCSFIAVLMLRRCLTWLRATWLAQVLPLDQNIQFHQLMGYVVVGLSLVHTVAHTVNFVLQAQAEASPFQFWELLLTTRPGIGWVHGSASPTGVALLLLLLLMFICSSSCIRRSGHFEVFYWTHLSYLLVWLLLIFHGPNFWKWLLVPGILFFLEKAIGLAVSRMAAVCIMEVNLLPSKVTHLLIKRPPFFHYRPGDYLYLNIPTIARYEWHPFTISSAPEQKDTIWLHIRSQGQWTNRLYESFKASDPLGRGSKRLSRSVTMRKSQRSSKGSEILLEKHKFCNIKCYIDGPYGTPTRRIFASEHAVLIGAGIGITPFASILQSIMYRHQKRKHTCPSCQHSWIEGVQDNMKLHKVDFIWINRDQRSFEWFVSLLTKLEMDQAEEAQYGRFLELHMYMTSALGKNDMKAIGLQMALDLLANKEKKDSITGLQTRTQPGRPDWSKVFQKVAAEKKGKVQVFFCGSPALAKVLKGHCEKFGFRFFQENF
SMILES,z-score [1],composite z-score [2],z-score [3],z-score [4],z-score [5],z-score [6],z-score [7],z-score [8],z-score [9],z-score [10]
CC1=C2[C@@H](CCc3ccccc3)OB(O)C[C@@H]2[C@@H]2C(=O)N(Cc3ccccc3)C(=O)[C@@H]2C1,-0.42 (inactive),-0.301,11.8 (active),1.28 (inactive),-0.633 (inactive),0.55 (inactive),0.433,-0.0748 (inactive),0.167 (inactive),0.587
C=C(COC)C(=O)CC[C@@H](OC(C)=O)c1cccc(OCCO)c1,0.0328 (inactive),-0.152,4.13 (inactive),1.11 (inactive),0.864 (inactive),0.529 (inactive),-0.487,0.212 (inactive),-1.01 (inactive),-1.06
O=C1N(CCS(=O)(=O)c2ccccc2)c2ccccc2[C@H]2OC(c3ccc(OCCCO)cc3)=N[C@@]12Cc1ccccc1,-1.05 (inactive),0.253,31.2 (active),27.5 (active),3.08 (inactive),6.96 (inactive),0.468,-1.85 (inactive),1.07 (inactive),-0.191
CCOC(=O)C=Cc1cccc(C)c1O,-0.718 (inactive),-0.0011,9 (active),-0.0712 (inactive),0.193 (inactive),-2.11 (inactive),1.52,-5.05 (inactive),-4.89 (inactive),-4.98
NC(=O)NCC#Cc1ccc2c(c1)[C@]1(C(=O)N2)[C@H](c2ccccc2OCCO)N2[C@H](c3ccccc3)[C@H](c3ccccc3)OC(=O)[C@H]2[C@@H]1C(=O)O,0.851 (inactive),-0.278,1.07 (inactive),-0.525 (inactive),-1.78 (inactive),0.0482 (inactive),0.171,2.78 (inactive),0.517 (inactive),-0.123
CC(=O)NCCCC[C@@H]1NC(=O)[C@@H]2C[C@H](C(=O)NCCCCCN)[C@H](c3ccc(O)cc3)N2C1=O,2.04 (inactive),0.482,1.46 (inactive),0.374 (inactive),0.45 (inactive),0.301 (inactive),0.856,1.93 (inactive),0.0542 (inactive),2.86
C[C@@H]1NC(=O)[C@@H](Cc2ccccc2)NC(=O)[C@@]23C(=O)N[C@@H](Cc4ccccc4)C2[C@H](C)[C@@]2(C)O[C@H]2C3/C=C/C/C=C\CNC1=O (stereo not given in full),-1.02 (inactive),-0.0046,1.92 (inactive),0.581 (inactive),0.638 (inactive),0.159 (inactive),-0.177,0.722 (inactive),-0.614 (inactive),0.523
COC(=O)[C@@]1(Cc2ccc(F)cc2)[C@H]2c3cc(C(=O)N(C)C)n(CCc4ccc(OC)c(Br)c4)c3C[C@H]2CN1C(=O)c1ccccc1,-1.75 (inactive),1.32,1.89 (inactive),-1.04 (inactive),0.746 (inactive),-1.96 (inactive),1.24,-3.62 (inactive),-3.99 (inactive),-4.26
CCOC(=O)C[C@H]1[C@H](OC(=O)Cc2ccc3c(c2)OCO3)[C@@H](NC(=O)c2ccc3ccccc3n2)c2cc(OCCCO)ccc2N1C(=O)c1ccccc1,1.43 (inactive),0.101,8.88 (active),1.32 (inactive),-0.576 (inactive),0.308 (inactive),-0.246,-1.88 (inactive),0.521 (inactive),-2
COc1ccc([Si](C)(C)[C@@H]2[C@@H](CC(=O)N(CCO)Cc3ccccc3)O[C@]3(C(=O)N(Cc4cccc(N5CCCCC5=O)c4)c4ccccc43)[C@H]2C)cc1,0.152 (inactive),0.527,4.33 (inactive),1.85 (inactive),0.422 (inactive),1.14 (inactive),1.19,0.609 (inactive),1.28 (inactive),3.58
COCCOC(=O)N1C(=O)[C@@]2(c3cc(C#CCC(C(=O)OC)C(=O)OC)ccc31)[C@H](c1ccc(OCCO)cc1)N1[C@H](c3ccccc3)[C@H](c3ccccc3)OC(=O)[C@H]1[C@@H]2C(=O)N1CCc2cc(OC)c(OC)cc2C1,-0.0746 (inactive),0.269,6.85 (inactive),2.56 (inactive),0.324 (inactive),1.78 (inactive),-0.215,2.22 (inactive),1.17 (inactive),1.29
CCCC=C(CCC)[C@@H](NC(=O)C(C)(C)C)c1ccc(C(=O)OC)cc1,-1.31 (inactive),0.666,0.494 (inactive),0.889 (inactive),-1.28 (inactive),1.21 (inactive),0.0791,-0.129 (inactive),0.624 (inactive),2.5
C=C(COC)/C(=C/C[C@H](OC(=O)c1ccncc1)c1ccc(CO)o1)c1cnc2ccccc2c1,-0.504 (inactive),0.213,6.19 (inactive),0.807 (inactive),1.35 (inactive),0.307 (inactive),-0.959,1.13 (inactive),-0.163 (inactive),-0.377
COc1ccc([Si](C)(C)[C@H]2[C@H](CC(=O)N3CCC[C@H]3CO)O[C@@]3(C(=O)N(Cc4ccc(N5CCOC5=O)cc4)c4ccccc43)[C@@H]2C)cc1,0.397 (inactive),0.298,9.5 (active),1.8 (inactive),0.088 (inactive),0.746 (inactive),0.0491,1.94 (inactive),-0.0662 (inactive),3.78
NC(=O)[C@H]1[C@@H]2C(=O)O[C@@H](c3ccccc3)[C@@H](c3ccccc3)N2[C@@H](c2ccc(OCCO)cc2)[C@]12C(=O)Nc1ccc(C#CCCO)cc12,-0.628 (inactive),0.0753,6.95 (inactive),1.05 (inactive),-1.02 (inactive),0.466 (inactive),-0.671,2.03 (inactive),1.03 (inactive),1.13
CCC#CCN(Cc1ccccc1Br)[C@H](/C=C/C1CC1)[C@@H](O)Cc1ccccc1,2.06 (inactive),-0.13,-0.224 (inactive),-0.834 (inactive),-0.239 (inactive),-1.53 (inactive),1.62,0.214 (inactive),1.07 (inactive),-1.2
CC1CC/C=C\[C@H]2OC34C=CCN(c5ccc(Cl)cc5)C(=O)[C@H]3N(C(C)CO)C(=O)[C@]4(C)C2C(=O)O1 (stereo not given in full),0.346 (inactive),-0.284,0.685 (inactive),0.67 (inactive),0.335 (inactive),0.281 (inactive),0.116,0.889 (inactive),-0.383 (inactive),1.17
C=CCC(OC(C)=O)[C@@H]1[C@@H](N(Cc2cccc3ccccc23)C(=O)Cc2ccc(F)cc2)c2cc(OCCCO)ccc2N1C(=O)c1ccc2ccccc2c1 (stereo not given in full),0.978 (inactive),0.23,1.06 (inactive),0.479 (inactive),0.51 (inactive),0.484 (inactive),0.336,-1.5 (inactive),0.344 (inactive),0.453
CN(C)C(=O)[C@]1(CCC(=O)OC(C)(C)C)N=C(c2ccc(OCCCO)cc2)O[C@@H]1c1ccccc1CN=[N+]=[N-],0.636 (inactive),-0.182,29.8 (active),25.2 (active),2.29 (inactive),3.77 (inactive),-0.175,0.629 (inactive),2.22 (inactive),1.19
O=c1cccc(-c2ccc([N+](=O)[O-])cc2)o1,0.609 (inactive),-0.241,0.687 (inactive),-0.129 (inactive),0.0448 (inactive),-1.08 (inactive),0.248,0.304 (inactive),0.542 (inactive),0.0589
CN1C(=O)C2C=CC(C(O)c3cccn3C)N(Nc3ccc([N+](=O)[O-])cc3[N+](=O)[O-])C2C1=O (stereo not given),-0.824 (inactive),0.551,0.627 (inactive),1.31 (inactive),-0.0499 (inactive),1.17 (inactive),-1.11,-0.797 (inactive),-1.5 (inactive),-1.27
CCCCC(CC)C(O)C1C=CC2C(=O)N(c3ccccc3)C(=O)C2N1Nc1ccc(C#N)cc1 (stereo not given),0.344 (inactive),0.834,9.85 (active),2.68 (inactive),1.89 (inactive),1.54 (inactive),-0.423,0.414 (inactive),-2.2 (inactive),-1.91
